Measured values from PubChem BioAssay AID1159580 (chemical genetic matrix, 2015).
About 2,000 (36%) of roughly 5,500 compounds were called active. About 18% were inconclusive and are not listed. Rule as the data show it: active = normalized growth mostly below about 0.91 (no sharp cut-off); inconclusive = no clear call, values can overlap the other calls; inactive = mostly above about 0.92. The list shows a part of the results.

Assay: chemical genetic growth profiling, strain panel (AID 1159580);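 also: tested at 20 µM; growth read once vehicle control cultures reached saturation at 30 °C; 1 = growth at the plate median or of vehicle wells; lower values mean less growth of the strain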
Settings: growth OD

Measured: normalized growth

OC(CCN1CCCCC1)(c1ccccc1)c1ccccc1
inactive: S. cerevisiae deletion strains, locus YJR075W, strain HOC1, hits give low values 1 | S. cerevisiae deletion strains, locus YKL009W, strain mrt4, hits give low values 1.03 | S. cerevisiae deletion strains, locus YKL068W, hits give low values 1.01 | S. cerevisiae deletion strains, locus YKL085W, strain MDH1 (second series), hits give low values 1.07 | S. cerevisiae deletion strains, locus YKL085W, strain MDH1, hits give low values 1.07 | S. cerevisiae deletion strains, locus YKL160W, strain elf1, hits give low values 1.03 | S. cerevisiae deletion strains, locus YKL190W, strain CNB1, hits give low values 1.01 | S. cerevisiae deletion strains, locus YKR001C, strain vps1, hits give low values 1.01 | S. cerevisiae deletion strains, locus YKR026C, strain gcn3, hits give low values 0.993 | S. cerevisiae deletion strains, locus YKR091W, strain srl3, hits give low values 0.993 | S. cerevisiae deletion strains, locus YLL001W, strain dnm1, hits give low values 1.01 | S. cerevisiae deletion strains, locus YLL026W, hits give low values 0.983 | S. cerevisiae deletion strains, locus YLL041C, strain sdh2, hits give low values 0.994 | S. cerevisiae deletion strains, locus YLR027C, strain aat2, hits give low values 1 | S. cerevisiae deletion strains, locus YLR039C, strain RIC1, hits give low values 1.08 | S. cerevisiae deletion strains, locus YLR058C, strain SHM2, hits give low values 1.01 | S. cerevisiae deletion strains, locus YLR102C, strain apc9, hits give low values 1.01 | S. cerevisiae deletion strains, locus YLR113W, strain HOG1, hits give low values 1.05 | S. cerevisiae deletion strains, locus YLR221C, strain rsa3, hits give low values 0.966 | S. cerevisiae deletion strains, locus YLR258W, strain gsy2, hits give low values 0.965 | S. cerevisiae deletion strains, locus YLR262C, strain YPT6 (second series), hits give low values 1.02 | S. cerevisiae deletion strains, locus YLR262C, strain YPT6, hits give low values 1.1 | S. cerevisiae deletion strains, locus YLR268W, strain sec22, hits give low values 1.02 | S. cerevisiae deletion strains, locus YLR320W, strain mms22, hits give low values 0.999 | S. cerevisiae deletion strains, locus YLR330W, strain CHS5, hits give low values 1.01 | S. cerevisiae deletion strains, locus YLR342W, strain FKS1 (second series), hits give low values 1.02 | S. cerevisiae deletion strains, locus YLR342W, strain FKS1, hits give low values 0.993 | S. cerevisiae deletion strains, locus YLR357W, strain rsc2, hits give low values 0.997 | S. cerevisiae deletion strains, locus YLR370C, strain arc18, hits give low values 0.974 | S. cerevisiae deletion strains, locus YLR371W, strain rom2, hits give low values 1.01 | S. cerevisiae deletion strains, locus YLR384C, strain iki3, hits give low values 0.983 | S. cerevisiae deletion strains, locus YLR418C, strain cdc73, hits give low values 1.01 | S. cerevisiae deletion strains, locus YML016C, strain PPZ1, hits give low values 1 | S. cerevisiae deletion strains, locus YML032C, strain rad52, hits give low values 1.01 | S. cerevisiae deletion strains, locus YML120C, strain ndi1, hits give low values 0.978 | S. cerevisiae deletion strains, locus YML124C, strain tub3, hits give low values 1 | S. cerevisiae deletion strains, locus YMR058W, strain fet3, hits give low values 0.996 | S. cerevisiae deletion strains, locus YMR078C, strain ctf18, hits give low values 1.01 | S. cerevisiae deletion strains, locus YMR125W, strain sto1, hits give low values 1.01 | S. cerevisiae deletion strains, locus YMR129W, hits give low values 0.99 | S. cerevisiae deletion strains, locus YMR205C, strain PFK2, hits give low values 1.01 | S. cerevisiae deletion strains, locus YMR223W, strain ubp8, hits give low values 1.01 | S. cerevisiae deletion strains, locus YMR231W, strain pep5, hits give low values 0.995 | S. cerevisiae deletion strains, locus YMR307W, strain GAS1, hits give low values 1.08 | S. cerevisiae deletion strains, locus YNL067W, strain RPL9B, hits give low values 1.02 | S. cerevisiae deletion strains, locus YNL071W, strain lat1, hits give low values 0.993 | S. cerevisiae deletion strains, locus YNL153C, strain GIM3, hits give low values 0.998 | S. cerevisiae deletion strains, locus YNL183C, strain NPR1, hits give low values 0.971 | S. cerevisiae deletion strains, locus YNL209W, strain ssb2, hits give low values 0.987 | S. cerevisiae deletion strains, locus YNL233W, strain BNI4, hits give low values 1.01 | S. cerevisiae deletion strains, locus YNL248C, strain rpa49, hits give low values 1.06 | S. cerevisiae deletion strains, locus YNL250W, strain rad50, hits give low values 1 | S. cerevisiae deletion strains, locus YNL271C, strain bni1, hits give low values 1.02 | S. cerevisiae deletion strains, locus YNL298W, strain CLA4, hits give low values 1.02 | S. cerevisiae deletion strains, locus YNL307C, strain MCK1, hits give low values 1.02 | S. cerevisiae deletion strains, locus YNL322C, strain KRE1 (second series), hits give low values 0.987 | S. cerevisiae deletion strains, locus YNL322C, strain KRE1, hits give low values 1.01 | S. cerevisiae deletion strains, locus YNR049C, strain mso1, hits give low values 0.997 | S. cerevisiae deletion strains, locus YNR052C, strain pop2, hits give low values 1.02 | S. cerevisiae deletion strains, locus YOL006C, strain TOP1, hits give low values 0.958 | S. cerevisiae deletion strains, locus YOL012C, strain htz1 0.814 | S. cerevisiae deletion strains, locus YOL147C, strain pex11, hits give low values 1 | S. cerevisiae deletion strains, locus YOR001W, strain rrp6, hits give low values 0.992 | S. cerevisiae deletion strains, locus YOR061W, strain CKA2, hits give low values 1 | S. cerevisiae deletion strains, locus YOR069W, strain VPS5, hits give low values 1 | S. cerevisiae deletion strains, locus YOR070C, strain gyp1, hits give low values 0.989 | S. cerevisiae deletion strains, locus YOR080W, strain dia2, hits give low values 0.984 | S. cerevisiae deletion strains, locus YOR083W, strain WHI5, hits give low values 1.03 | S. cerevisiae deletion strains, locus YOR106W, strain vam3, hits give low values 1.01 | S. cerevisiae deletion strains, locus YOR136W, strain idh2, hits give low values 1.01 | S. cerevisiae deletion strains, locus YOR144C, strain elg1, hits give low values 1 | S. cerevisiae deletion strains, locus YOR184W, strain ser1, hits give low values 1.02 | S. cerevisiae deletion strains, locus YOR231W, strain MKK1, hits give low values 1.07 | S. cerevisiae deletion strains, locus YOR265W, strain rbl2, hits give low values 0.989 | S. cerevisiae deletion strains, locus YOR270C, strain vph1, hits give low values 0.955 | S. cerevisiae deletion strains, locus YOR290C, strain snf2, hits give low values 1 | S. cerevisiae deletion strains, locus YOR316C, strain cot1, hits give low values 1.02 | S. cerevisiae deletion strains, locus YPL051W, strain arl3, hits give low values 1.06 | S. cerevisiae deletion strains, locus YPL055C, strain LGE1, hits give low values 1.02 | S. cerevisiae deletion strains, locus YPL078C, strain atp4, hits give low values 1.03 | S. cerevisiae deletion strains, locus YPL106C, strain sse1, hits give low values 0.966 | S. cerevisiae deletion strains, locus YPL240C, strain hsp82, hits give low values 0.984 | S. cerevisiae deletion strains, locus YPL241C, strain CIN2, hits give low values 1 | S. cerevisiae deletion strains, locus YPL256C, strain CLN2, hits give low values 1.04 | S. cerevisiae deletion strains, locus YPR119W, strain clb2, hits give low values 1.01 | S. cerevisiae deletion strains, locus YPR141C, strain kar3, hits give low values 1.01 | S. cerevisiae deletion strains, locus YPR163C, strain tif3, hits give low values 1.02 | S. cerevisiae deletion strains, locus YPR167C, strain met16, hits give low values 1.02 | S. cerevisiae deletion strains, strain wtn01, hits give low values 1.01 | S. cerevisiae strains, strain wild type, hits give low values 1.01
